Test results from publication PMC5700166.
Where a chain is given by its changes, count along the chain named.

Columns and labels:
Experiment in all cases: protein-binding microarray (PBM); PBM: ~300 nM protein, 6 mM HEPES pH 7.8, 80 mM KCl, 0.5 mM EDTA, 0.5 mM EGTA, 6% glycerol, 35 ng/ul poly-dIdC, 1% milk, 1 h, room temperature; Ap Aiptasia and Nv Nematostella (sea anemones) / Co Capsaspora / Aq Amphimedon (sponge) / Dm Drosophila / Hu human; RHD is the Rel homology domain; high values mean tight binding
Settings in all cases: dsDNA, one strand shown
GST-Dm-Relish = molecular target: T1, GST-Dm-Relish (Drosophila melanogaster, UniProt Q94527 99-473)
T1 sequence: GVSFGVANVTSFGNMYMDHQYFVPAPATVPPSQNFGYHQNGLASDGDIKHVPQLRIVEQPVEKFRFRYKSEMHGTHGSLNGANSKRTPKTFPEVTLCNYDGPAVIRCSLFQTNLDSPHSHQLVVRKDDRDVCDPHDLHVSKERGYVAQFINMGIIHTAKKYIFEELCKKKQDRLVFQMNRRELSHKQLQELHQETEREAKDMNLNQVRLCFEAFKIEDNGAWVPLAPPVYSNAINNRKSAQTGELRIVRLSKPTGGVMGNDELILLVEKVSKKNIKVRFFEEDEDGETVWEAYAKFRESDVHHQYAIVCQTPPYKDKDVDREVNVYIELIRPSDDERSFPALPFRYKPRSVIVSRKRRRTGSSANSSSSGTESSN

GST-Aq-NF-kB = molecular target: T2, GST-Aq-NF-kB (Amphimedon queenslandica, UniProt A9Y5G7 2-389)
T2 sequence: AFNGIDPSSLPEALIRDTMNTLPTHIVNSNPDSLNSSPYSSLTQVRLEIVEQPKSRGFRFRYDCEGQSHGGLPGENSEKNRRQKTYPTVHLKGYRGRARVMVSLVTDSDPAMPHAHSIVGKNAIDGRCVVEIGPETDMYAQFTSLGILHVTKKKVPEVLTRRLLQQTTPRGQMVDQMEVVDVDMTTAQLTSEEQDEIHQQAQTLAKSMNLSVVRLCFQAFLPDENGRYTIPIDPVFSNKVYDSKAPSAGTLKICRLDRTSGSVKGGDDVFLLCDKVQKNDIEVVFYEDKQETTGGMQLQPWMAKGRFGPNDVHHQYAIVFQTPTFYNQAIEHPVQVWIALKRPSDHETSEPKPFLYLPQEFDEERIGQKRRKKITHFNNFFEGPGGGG

GST-Hu-p50 = GST-Hu-p50 (Homo sapiens, UniProt P19838 7-356)
GST-Hu-p50, sequence (P19838 7-356): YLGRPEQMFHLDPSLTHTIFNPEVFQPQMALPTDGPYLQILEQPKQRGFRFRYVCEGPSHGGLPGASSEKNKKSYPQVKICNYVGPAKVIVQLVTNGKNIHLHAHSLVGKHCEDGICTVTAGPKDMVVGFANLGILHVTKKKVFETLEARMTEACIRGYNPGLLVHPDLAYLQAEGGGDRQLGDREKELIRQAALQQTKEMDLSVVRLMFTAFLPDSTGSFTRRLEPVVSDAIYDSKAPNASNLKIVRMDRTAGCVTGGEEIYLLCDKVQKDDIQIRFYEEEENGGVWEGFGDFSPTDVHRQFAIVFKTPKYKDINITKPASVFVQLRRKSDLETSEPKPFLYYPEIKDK

GST-Ap-NF-kB RHD = molecular target: T3, GST-Ap-NF-kB RHD (Exaiptasia pallida (Aiptasia), UniProt A0A913YAJ5 2-422)
T3 sequence: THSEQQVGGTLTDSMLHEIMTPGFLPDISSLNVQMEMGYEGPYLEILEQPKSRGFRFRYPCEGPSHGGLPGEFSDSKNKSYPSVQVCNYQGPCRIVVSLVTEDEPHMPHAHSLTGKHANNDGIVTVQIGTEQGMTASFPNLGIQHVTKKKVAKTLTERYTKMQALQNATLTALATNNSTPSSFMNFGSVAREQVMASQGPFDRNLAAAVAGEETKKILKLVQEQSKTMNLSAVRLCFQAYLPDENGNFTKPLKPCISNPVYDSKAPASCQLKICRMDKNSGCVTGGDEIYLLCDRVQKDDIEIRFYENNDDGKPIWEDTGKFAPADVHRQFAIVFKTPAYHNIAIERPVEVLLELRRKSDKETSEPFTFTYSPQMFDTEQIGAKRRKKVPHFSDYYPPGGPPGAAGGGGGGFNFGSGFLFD

[1] = molecular target: T4, GST-Nv-NF-kB (Cys allele) (Nematostella vectensis, UniProt E5G601 2-411)
T4 sequence: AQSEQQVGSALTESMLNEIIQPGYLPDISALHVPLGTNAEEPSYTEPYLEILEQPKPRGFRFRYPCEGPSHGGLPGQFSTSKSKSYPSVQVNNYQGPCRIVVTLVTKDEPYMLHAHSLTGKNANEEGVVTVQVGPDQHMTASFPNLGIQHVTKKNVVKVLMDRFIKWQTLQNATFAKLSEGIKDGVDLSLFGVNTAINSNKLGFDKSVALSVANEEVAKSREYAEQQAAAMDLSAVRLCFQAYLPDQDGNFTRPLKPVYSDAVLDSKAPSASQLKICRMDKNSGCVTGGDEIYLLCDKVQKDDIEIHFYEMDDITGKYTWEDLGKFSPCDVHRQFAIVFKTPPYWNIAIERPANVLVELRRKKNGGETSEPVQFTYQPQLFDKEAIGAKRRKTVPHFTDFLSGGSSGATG

[2] = molecular target: T5, GST-Nv-NF-kB (Ser allele) (Nematostella vectensis, UniProt A7UNT2 2-411)
T5 sequence: T4 sequence with Q21R, C66S, S207N, E215Q, V217A, E225K, A268E, D399E

GST-Co-NF-kB = molecular target: T6, GST-Co-NF-kB (Capsaspora owczarzaki, UniProt F1ARL5 200-546)
T6 sequence: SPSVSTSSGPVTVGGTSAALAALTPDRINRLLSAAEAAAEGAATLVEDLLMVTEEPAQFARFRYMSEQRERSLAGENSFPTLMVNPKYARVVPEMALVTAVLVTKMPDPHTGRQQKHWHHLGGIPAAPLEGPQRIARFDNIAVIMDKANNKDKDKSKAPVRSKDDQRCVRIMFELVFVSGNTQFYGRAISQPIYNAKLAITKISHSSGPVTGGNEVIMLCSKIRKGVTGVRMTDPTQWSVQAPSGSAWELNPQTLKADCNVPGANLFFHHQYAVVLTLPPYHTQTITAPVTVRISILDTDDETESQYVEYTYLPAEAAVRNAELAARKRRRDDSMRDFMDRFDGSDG

Sequence | binding signal (GST-Dm-Relish) [z-score] | binding signal (GST-Aq-NF-kB) [z-score] | binding signal (GST-Hu-p50) [z-score] | binding signal (GST-Ap-NF-kB RHD) [z-score] | binding signal [1] [z-score] | binding signal [2] [z-score] | binding signal (GST-Co-NF-kB) [z-score]
CCGATTAACATCAGAAAGTTTCCTGATGTTAATCGGGTCTTGATTCGCTTGACGCTGCTG | 1.85 | 1.06 | 1.69 |  |  |  | 
CCGATTAACATCAGGCACTTCCCTGATGTTAATCGGGTCTTGATTCGCTTGACGCTGCTG |  | 3.6 |  | 1.15 | 1.51 |  | 
CCGATTAACATCAGGAATTTTTATGATGTTAATCGGGTCTTGATTCGCTTGACGCTGCTG | 1.94 | 1.99 | 1.39 |  |  |  | 
CCGATTAACATCATTGTCCCTTCTGATGTTAATCGGGTCTTGATTCGCTTGACGCTGCTG |  | 2.67 |  | 2.23 | 4.09 |  | 
CCGATTAACATCAGGACCGTCCCTGATGTTAATCGGGTCTTGATTCGCTTGACGCTGCTG |  | 6.42 |  | 4.25 | 3.73 |  | 
CCGATTAACATCAGGGCATGCCCTGATGTTAATCGGGTCTTGATTCGCTTGACGCTGCTG |  | 4.01 |  | 1.37 | 1.29 |  | 
CCGATTAACATCAGGAATTGCCCTGATGTTAATCGGGTCTTGATTCGCTTGACGCTGCTG |  | 4.94 |  | 1.16 | 2.2 |  | 
CCGATTAACATCAGGAAACAACCTGATGTTAATCGGGTCTTGATTCGCTTGACGCTGCTG | 1.07 | 2.89 | 1.61 |  |  |  | 
CCGATTAACATCAACGGGAACTCTGATGTTAATCGGGTCTTGATTCGCTTGACGCTGCTG | 1.77 | 2.25 |  | 2.34 | 1.64 | 1.08 | 1.78
CCGATTAACATCAGCATGGGAAATGATGTTAATCGGGTCTTGATTCGCTTGACGCTGCTG |  | 1.67 |  | 1.97 | 2.72 | 2.33 | 1.93
CCGATTAACATCAATTTTTTCCCTGATGTTAATCGGGTCTTGATTCGCTTGACGCTGCTG | 2.71 | 4.16 |  | 3.79 | 5.88 | 7.47 | 6.48
CCGATTAACATCAGACGTGGGAATGATGTTAATCGGGTCTTGATTCGCTTGACGCTGCTG |  | 2.21 |  | 1.19 | 1.45 | 1.48 | 2.5
CCGATTAACATCACCGTTTTCCCTGATGTTAATCGGGTCTTGATTCGCTTGACGCTGCTG | 2.19 | 3.24 |  | 3.62 | 4.51 | 6.61 | 4.03
CCGATTAACATCAAATTCTCCCCTGATGTTAATCGGGTCTTGATTCGCTTGACGCTGCTG | 2.37 | 5.21 |  | 5.65 | 6.62 | 7.76 | 8.72
CCGATTAACATCAAAATTCCCTCTGATGTTAATCGGGTCTTGATTCGCTTGACGCTGCTG | 5.36 | 6.5 |  | 5.17 | 7.29 | 7.2 | 3.2
CCGATTAACATCAGGGGAAGAAATGATGTTAATCGGGTCTTGATTCGCTTGACGCTGCTG | 6.53 | 4.68 |  | 4.46 | 5.99 | 6.85 | 8.71
CCGATTAACATCAGGGGGGGGACTGATGTTAATCGGGTCTTGATTCGCTTGACGCTGCTG |  | 5.29 |  | 7.06 | 5.11 | 4.69 | 4.78
CCGATTAACATCAAATAATTCCCTGATGTTAATCGGGTCTTGATTCGCTTGACGCTGCTG | 4.85 | 6.69 |  | 4.23 | 7.21 | 7.13 | 5.48
CCGATTAACATCACTTTTTTCCCTGATGTTAATCGGGTCTTGATTCGCTTGACGCTGCTG | 2.28 | 3.49 |  | 2.9 | 4.9 | 6.59 | 6.08
